Data reported in the supplement of paper PMC8728848.
About 410 targets per protein were measured; listed, in parts, are those with the strongest signals and a random draw of the rest.

Columns and labels:
Test in all cases: glycan array binding signal (z-score within array); higher = stronger binding
Settings in all cases: glycan notation: IUPAC condensed, linker removed
[1] = biological target: Fuc(a1-2)Gal(b1-3)GlcNAc(b1-3)[Gal(b1-4)GlcNAc(b1-6)]Gal(b1-4)Glc
Outline: (§1)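 The binding signal is a Z-score computed within each array. Data were drawn from 3228 arrays in the Consortium for Functional Glycomics database, restricted to those with a known protein sequence. Scores were averaged over arrays of the same protein sequence at different concentrations or buffers, and over linkers, and negative values can be taken as non-binding.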

[2] = biological target: Fuc(a1-2)Gal(b1-4)GlcNAc(b1-3)Gal(b1-4)GlcNAc
Outline: as §1

[3] = biological target: Fuc(a1-2)Gal(b1-4)GlcNAc6S
Outline: as §1

[4] = biological target: Fuc(a1-2)Gal(b1-4)[Fuc(a1-3)]GlcNAc(b1-2)[Fuc(a1-2)Gal(b1-4)[Fuc(a1-3)]GlcNAc(b1-4)]Man(a1-3)[Fuc(a1-2)Gal(b1-4)[Fuc(a1-3)]GlcNAc(b1-2)Man(a1-6)]Man(b1-4)GlcNAc(b1-4)GlcNAc
Outline: as §1

[5] = biological target: Fuc(a1-2)[Gal(a1-3)]Gal(b1-4)GlcNAc
Outline: as §1

[6] = biological target: Fuc(a1-3)[Gal(b1-4)]GlcNAc(b1-2)Man(a1-3)[Fuc(a1-3)[Gal(b1-4)]GlcNAc(b1-2)Man(a1-6)]Man(b1-4)GlcNAc(b1-4)GlcNAc
Outline: as §1

[7] = biological target: Fuc(a1-3)[Gal(b1-4)]GlcNAc(b1-2)Man(a1-3)[Fuc(a1-3)[Gal(b1-4)]GlcNAc(b1-2)Man(a1-6)]Man(b1-4)GlcNAc(b1-4)[Fuc(a1-6)]GlcNAc
Outline: as §1

[8] = biological target: Fuc(a1-3)[Gal(b1-4)]GlcNAc(b1-6)GalNAc
Outline: as §1

Gal(a1-3)Gal = biological target: Gal(a1-3)Gal
Outline: as §1

[9] = biological target: Gal(a1-3)Gal(b1-4)GlcNAc(b1-2)Man(a1-3)[Gal(a1-3)Gal(b1-4)GlcNAc(b1-2)Man(a1-6)]Man(b1-4)GlcNAc(b1-4)GlcNAc
Outline: as §1

[10] = biological target: Gal(a1-3)[Gal(a1-4)]Gal(b1-4)GlcNAc
Outline: as §1

Gal(a1-6)Glc = biological target: Gal(a1-6)Glc
Outline: as §1

[11] = biological target: Gal(b1-3)GlcNAc(b1-2)[Gal(b1-3)GlcNAc(b1-6)]Man(a1-6)[Gal(b1-3)GlcNAc(b1-2)Man(a1-3)]Man(b1-4)GlcNAc(b1-4)GlcNAc
Outline: as §1

[12] = biological target: Gal(b1-3)GlcNAc(b1-3)Gal(b1-3)GlcNAc
Outline: as §1

[13] = biological target: Gal(b1-3)GlcNAc(b1-3)Gal(b1-4)GlcNAc(b1-3)Gal(b1-4)GlcNAc(b1-2)[Gal(b1-3)GlcNAc(b1-3)Gal(b1-4)GlcNAc(b1-3)Gal(b1-4)GlcNAc(b1-6)]Man(a1-6)[Gal(b1-3)GlcNAc(b1-3)Gal(b1-4)GlcNAc(b1-3)Gal(b1-4)GlcNAc(b1-2)Man(a1-3)]Man(b1-4)GlcNAc(b1-4)[Fuc(a1-6)]GlcNAc
Outline: as §1

[14] = biological target: Gal(b1-3)GlcNAc(b1-3)Gal(b1-4)GlcNAc(b1-6)[Gal(b1-3)GlcNAc(b1-3)]Gal(b1-4)Glc
Outline: as §1

[15] = biological target: Gal(b1-3)GlcNAc(b1-6)[Gal(b1-3)]GalNAc
Outline: as §1

[16] = biological target: Gal(b1-3)[Neu5Ac(b2-6)]GalNAc
Outline: as §1

[17] = biological target: Gal(b1-4)GlcNAc(b1-3)Gal(b1-4)GlcNAc(b1-3)Gal(b1-4)GlcNAc(b1-2)Man(a1-3)[Gal(b1-4)GlcNAc(b1-3)Gal(b1-4)GlcNAc(b1-3)Gal(b1-4)GlcNAc(b1-2)Man(a1-6)]Man(b1-4)GlcNAc(b1-4)GlcNAc
Outline: as §1

[18] = biological target: Gal(b1-4)GlcNAc(b1-3)Gal(b1-4)GlcNAc(b1-3)Gal(b1-4)GlcNAc(b1-3)Gal(b1-4)GlcNAc(b1-3)Gal(b1-4)GlcNAc(b1-2)[Gal(b1-4)GlcNAc(b1-3)Gal(b1-4)GlcNAc(b1-3)Gal(b1-4)GlcNAc(b1-3)Gal(b1-4)GlcNAc(b1-3)Gal(b1-4)GlcNAc(b1-6)]Man(a1-6)[Gal(b1-4)GlcNAc(b1-3)Gal(b1-4)GlcNAc(b1-3)Gal(b1-4)GlcNAc(b1-3)Gal(b1-4)GlcNAc(b1-3)Gal(b1-4)GlcNAc(b1-2)Man(a1-3)]Man(b1-4)GlcNAc(b1-4)[Fuc(a1-6)]GlcNAc
Outline: as §1

Gal(b1-4)GlcNAc6P = biological target: Gal(b1-4)GlcNAc6P
Outline: as §1

Gal3S(b1-3)GalNAc = biological target: Gal3S(b1-3)GalNAc
Outline: as §1

Gal3S(b1-4)Glc = biological target: Gal3S(b1-4)Glc
Outline: as §1

[19] = biological target: Gal3S(b1-4)[Fuc(a1-3)]Glc6S
Outline: as §1

Gal3S4S(b1-4)GlcNAc = biological target: Gal3S4S(b1-4)GlcNAc
Outline: as §1

Gal3S6S(b1-4)GlcNAc = biological target: Gal3S6S(b1-4)GlcNAc
Outline: as §1

B1: Ovorubin (Pomacea canaliculata), J7I2T6 (protein)
chain: MFVATSLLLAIATLVVRASPHNYLIMDIEPPKSVSERDILNLLSPLQVKHSFRVTGSTRLLIVIRLDAQSYEKLDEITVPGKVEVIPAVNMADTMERCGVSWPRVELTDDNVTLFESESTLTDVTKEQLKAMLIGYGEHMSGLLQAHRFEYYQAAGATPHRHFVFVNSVPDEIEVFGREGVDIWGGPGEFVVKPQYVTRI
glycan array binding signal (z-score) [1]: 0.184 | glycan array binding signal (z-score) [2]: 0.006 | glycan array binding signal (z-score) [3]: 0.049 | glycan array binding signal (z-score) [4]: 0.485 | glycan array binding signal (z-score) [5]: -0.498 | glycan array binding signal (z-score) [6]: 0.055 | glycan array binding signal (z-score) [7]: -0.362 | glycan array binding signal (z-score) [8]: 0.355 | glycan array binding signal (z-score) (Gal(a1-3)Gal): -0.576 | glycan array binding signal (z-score) [9]: 0.572 | glycan array binding signal (z-score) [10]: 7.96 | glycan array binding signal (z-score) (Gal(a1-6)Glc): -1.13 | glycan array binding signal (z-score) [11]: 4.93 | glycan array binding signal (z-score) [12]: -0.763 | glycan array binding signal (z-score) [13]: 2.9 | glycan array binding signal (z-score) [14]: -0.801 | glycan array binding signal (z-score) [15]: 0.3 | glycan array binding signal (z-score) [16]: -0.862 | glycan array binding signal (z-score) [17]: 0.387 | glycan array binding signal (z-score) [18]: 2.67 | glycan array binding signal (z-score) (Gal(b1-4)GlcNAc6P): -0.461 | glycan array binding signal (z-score) (Gal3S(b1-3)GalNAc): 0.802 | glycan array binding signal (z-score) (Gal3S(b1-4)Glc): -0.766 | glycan array binding signal (z-score) [19]: 3.72 | glycan array binding signal (z-score) (Gal3S4S(b1-4)GlcNAc): 9.33 | glycan array binding signal (z-score) (Gal3S6S(b1-4)GlcNAc): 4.31
